Screening data deposited in PubChem by several laboratories.
DAGLB inh = diacylglycerol lipase beta (human) inhibition. HEK293T DAGLB membrane lysate, EnzChek fluorogenic substrate. inhibition, % at 5.17 µM. Q8NCG7. actives 0.059% (n = 340,000); in the data active = inhibition above about 34%
TMEM16A inh = mouse TMEM16A channel inhibition, primary screen; Q8BHY3; HEK293 TMEM16A/YFP iodide influx fluorescence, ionomycin; normalized B-score (activity score, 25-100; higher = stronger inhibition) at 10 µM; actives 1.2% (n = 310,000);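 active = ratio plate-corrected score three or more library SD toward inhibition, starting fluorescence score within five deviations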;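 also: score derived from kinetic fluorescence span divided by baseline fluorescence per well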
TMEM16A act = activates or potentiates the mouse TMEM16A chloride channel | Q8BHY3 | HEK293 TMEM16A/YFP-H148Q/I152L, iodide quench fluorescence; active compounds read low | B-score at 10 µM | actives 0.3% (n = 340,000) | AID 623877;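 active = fluorescence-ratio B-score plate-corrected deviation score at least 3 library SD below zero, with starting fluorescence score within 5 deviations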;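 also: channel opened by trigger with iodide after compound preincubation; score built on the fluorescence ratio of max minus min over baseline; more negative score means more quench and so TMEM16A activation or potentiation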
iPSC survival up = increases survival of single human iPS cells; hiPSC single-cell survival, ATPlite luminescence; 100% = ROCK inhibitor wells, 0% = DMSO; survival enhancement, % at 20 µM; actives 0.044% (n = 360,000); AID 602274; in the data active = survival enhancement above about 18%;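 also: cells exposed to compounds for 16 hours before the ATP read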
ABCB6 inh 2 = blocks the human ABCB6 transporter | Q9NP58 | K562-ABCB6 porphyrin accumulation, flow cytometry, 1 h; active compounds read low | fluorescence ratio to DMSO, % at 10 µM | actives 0.19% (n = 360,000) | AID 602162;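 active = fluorescence ratio to DMSO below 75%, the collection mean minus 3 SD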;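 also: signal is porphyrin accumulated inside mitochondria; lower ratio means ABCB6 inhibition with less porphyrin fluorescence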
Large screens that a line does not name were inactive. An excerpt weighted towards active compounds, which were near 1.5% of everything screened.

Cc1ccc(-n2cc(CCCCCCCCC(=O)O)nn2)cc1	none
Cc1cc(C)c2cc(C(=O)N3CCN(c4ncccc4C(F)(F)F)CC3)[nH]c2c1	none
Cc1csc(=O)n1CC(=O)OCC(=O)Nc1ccccc1C(C)C	none (no result: TMEM16A inh)
COc1cccc(CN2CCNC(=O)C2CC(=O)N(Cc2cnn(C)c2)C(C)C)c1 (stereo unspecified)	TMEM16A act -7.55
COc1cccc(C2C(C(=O)OC(C)C)=C(C)N=c3s/c(=C\c4ccc(C(=O)O)cc4)c(=O)n32)c1 (stereo unspecified)	TMEM16A act -4.85
Cc1ccc2nc(SCCCCOc3ccccc3)[nH]c2c1	TMEM16A inh 100
Cc1csc2c(N3CCN(C(=O)Nc4ccccc4)CC3)ncnc12	TMEM16A inh 25
Cc1ccc(-c2noc(C3CCCN(C(=O)c4ccccc4Br)C3)n2)cc1 (stereo unspecified)	TMEM16A inh 100
CC(=O)Nc1ccc(N2C(=O)CC(Sc3nc(C)cc(C)n3)C2=O)cc1 (stereo unspecified)	none
O=C(Nc1nnc([C@@H]2C[C@H](O)[C@@H](CO)O2)s1)NC1CCCCC1	none (no result: DAGLB inh, TMEM16A inh, TMEM16A act)
COc1ccc2[nH]c(=O)c(CN(C3CCCCC3)C(c3nnnn3Cc3ccco3)C(C)C)cc2c1 (stereo unspecified)	TMEM16A inh 100
O=C(Nc1ccc(Cl)c(S(=O)(=O)N2CCOCC2)c1)[C@@H]1CCCN1C(=O)c1cccs1	none (no result: TMEM16A inh)
CCc1nc2c(OCc3ccc(C(=O)N(C)C)cc3)cccn2c1N(C)C(=O)Nc1ccccc1OC	none (no result: DAGLB inh, TMEM16A inh, TMEM16A act)
CCc1ccc(/C=C2\SC(=S)N(CCCC(=O)Nc3ccc(C(=O)O)cc3)C2=O)cc1	TMEM16A inh 100
O=C(O)c1cc(O)c2c(c1)C(=O)c1cc(O)cc(O)c1C2=O	TMEM16A act -16
O=C(CN1C(=O)NC2(CCCCCCC2)C1=O)Nc1ccc(Br)cc1Br	none (no result: TMEM16A inh)
Cc1ccc(-c2nc3c(c(=O)[nH]c(=O)n3CC(C)C)n2CC(C)C)cc1[N+](=O)[O-]	TMEM16A act -4.57
O=C(CCN1C(=O)[C@@H]2Cc3ccccc3CN2C1=O)Nc1cccc(F)c1	none
Cc1ccc(NC(=O)CN(C)C(=O)COC(=O)CNS(=O)(=O)c2ccc(F)c(F)c2F)cc1	none
Cc1sc(NC(=O)CN2CCOCC2)nc1-c1ccc2c(c1)CCN2S(=O)(=O)c1ccccc1	TMEM16A inh 25
Cc1no[n+]([O-])c1COc1cccc(/C=C2\N=C(c3ccccc3)OC2=O)c1	none
O=C1NC[C@H](c2ccccc2)N(CCC23CC4CC(CC(C4)C2)C3)C1=O	none
O=C(C(O)c1ccc(Br)cc1)N1CCC(Nc2ccc3[nH]ncc3c2)CC1 (stereo unspecified)	iPSC survival up 111 (no result: DAGLB inh, TMEM16A inh, TMEM16A act)
CC(=O)NC(c1ccc(F)c(F)c1)c1nc(-c2ccncc2)cs1 (stereo unspecified)	none (no result: DAGLB inh, TMEM16A inh, TMEM16A act)
Cc1ccc2nc(SCC(=O)NCCCN3CCCC3=O)[nH]c2c1	none (no result: TMEM16A inh)
COc1ccc(-c2c[n+]3c(n2-c2ccc(C)cc2)CCCCC3)cc1	TMEM16A inh 25
O=C(CN1C(=O)c2ccccc2S1(=O)=O)c1ccc(Cl)cc1Cl	none
CCC(=O)N1c2ccc(S(=O)(=O)CCC(=O)Nc3nccs3)cc2CC1C (stereo unspecified)	TMEM16A act -8.9
C/C(=N\NC(=O)CCc1ccccc1)C1C(=O)c2ccccc2C1=O	none
Cc1oc2c(c(C)cc3oc(=O)c(CC(=O)NCCCN4CCCC4=O)c(C)c32)c1C	none
CCCCn1c(=O)[nH]c(=O)c2c1nc(-c1ccc(C)c([N+](=O)[O-])c1)n2CC	none
O=C(Nc1nc(-c2cccs2)cs1)c1ccc(Cl)s1	TMEM16A inh 25
COc1ccc(CNCCc2ccc(Cl)cc2)cc1OCc1ccccc1	TMEM16A inh 100
Cc1cc(C(=O)N2CCC(C)(C(=O)NS(=O)(=O)C3CC3)C2)n(C(C)(C)C)n1 (stereo unspecified)	none (no result: DAGLB inh, TMEM16A inh, TMEM16A act)
O=C(NCC1CCCO1)c1cc(-c2ccccc2F)no1 (stereo unspecified)	none
O=C1/C(=C/c2ccco2)CCc2ccccc21	none
CCC1(C)Cc2c(C#N)c(N)sc(=S)c2CO1 (stereo unspecified)	TMEM16A act -25.1
CC(C)(C)OC(=O)N1CCCC(C(=O)Nc2cccc(C(=O)N3CCCCC3)c2)C1 (stereo unspecified)	none (no result: TMEM16A inh, TMEM16A act)
O=C(Nc1ccccc1C(=O)Nc1nnc(C(F)(F)F)s1)c1ccccc1	TMEM16A inh 100, TMEM16A act -6.18
